M1 PAM parental: nonselective calcium activators in parental CHO-K1 cells, primary screen, counter-screen for M1 PAM project, cell-based, Fluo-8 calcium fluorescence, full deck, 1536-well; ATP EC20; 0% at ATP EC20, 100% at ATP max; activation, % at 3 µM; 360,000 tested, 0.02% active; AID 602247, 2012;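 active = activation above the run cutoff, the mean activation of all test compounds plus 3 SD, cut at about 40% in these data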;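 also: peak over basal fluorescence ratio in a 140 s read after ATP addition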
CHO-K1 Ca antag: M1 antagonist counterscreen hit in parental CHO-K1 cells; 360,000 tested, 0.6% active; inhibition, % at 3 µM; ATP-induced calcium, Fluo-8 fluorescence;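 active = inhibition above a per-plate cutoff, the plate's mean sample inhibition plus 3 SD, cut at about 24% in these data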;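 also: 0% = DMSO plus EC80 ATP and 100% = DMSO alone without ATP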
M1 antag: human M1 muscarinic receptor antagonists, primary screen, CHO-K1 cells, Fluo-8 calcium fluorescence, 1536-well. AID 588852, 2011. 360,000 tested, 1.3% active. Muscarinic acetylcholine receptor M1 (Homo sapiens), P11229. CHO-K1 hM1, ACh EC80 antagonist. inhibition, % at 3 µM;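 active = percent inhibition above its own plate's cutoff, namely the mean of that plate's compound wells plus 3 SD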;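 also: peak over basal fluorescence ratio during 140 s after agonist addition; 0% = ACh EC80 plus DMSO and 100% = DMSO alone without agonist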
Target sequence (P11229 whole entry, looked up): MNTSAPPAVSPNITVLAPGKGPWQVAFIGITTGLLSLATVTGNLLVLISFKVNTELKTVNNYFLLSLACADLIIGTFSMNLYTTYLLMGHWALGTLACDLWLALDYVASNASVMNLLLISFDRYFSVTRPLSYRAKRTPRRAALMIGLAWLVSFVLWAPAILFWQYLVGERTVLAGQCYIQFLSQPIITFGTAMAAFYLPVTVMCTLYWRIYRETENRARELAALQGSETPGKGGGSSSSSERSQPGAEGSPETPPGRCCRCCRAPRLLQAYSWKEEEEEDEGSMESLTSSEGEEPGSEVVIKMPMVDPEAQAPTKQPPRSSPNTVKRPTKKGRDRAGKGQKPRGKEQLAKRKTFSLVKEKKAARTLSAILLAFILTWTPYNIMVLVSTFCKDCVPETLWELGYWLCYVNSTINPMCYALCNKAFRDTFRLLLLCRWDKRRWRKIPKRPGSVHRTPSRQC
M1 PAM: human M1 muscarinic receptor positive allosteric modulators, primary screen, CHO-K1 cells, Fluo-8 calcium fluorescence, 1536-well. Muscarinic acetylcholine receptor M1 (Homo sapiens), P11229. 360,000 tested, 0.088% active. AID 588819, 2011. CHO-K1 hM1, ACh EC20; 0% = ACh EC20, 100% = maximal ACh. activation, % at 3 µM; in the data active = activation above about 19%, passing the limit was not always enough
CHO-K1 Ca ag: counter-screen for M1 agonists: effect in parental CHO-K1 cells; 360,000 tested, 0.48% active; Fluo-8 calcium fluorescence; scaled to maximal ATP response, vehicle zero; activation, % at 3 µM; in the data active = activation above about 15%;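 also: untransfected CHO-K1 host cells lacking M1 receptor as counterscreen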
M1 ag: human M1 muscarinic receptor agonists, primary screen, Fluo-8 calcium fluorescence, CHO-K1 cells, HTS; CHO-K1 hM1, agonist mode; 0% DMSO, 100% acetylcholine EC100; Muscarinic acetylcholine receptor M1 (Homo sapiens), P11229; 360,000 tested, 0.33% active; activation, % at 3 µM;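 active = activation above the run's mean compound activation plus 3 SD, cut at about 16% in these data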;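 also: peak over basal fluorescence ratio within a 140 s kinetic read after compound addition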
Active calls of the source: *. Rows were chosen to be rich in hits. Some 2.3% of all compounds tested hit in one or more screens of this group.

SMILES | M1 PAM parental | CHO-K1 Ca antag | M1 antag | M1 PAM | CHO-K1 Ca ag | M1 ag
COc1ccc(C2C=C(c3ccc(Br)cc3)Nc3nc(N4C(=O)CCC4=O)nn32)cc1 (stereo unspecified) | -7 | 33* | 9 | -1 | 0 | -1
Cc1ccc2c(c1)c1nnc(SCC(=O)Nc3ccc(N(C)C)cc3)nc1n2CC(=O)O | 9 | -13 | -23 | 10 | 1 | 0
COc1ccc(Cl)cc1NC(=O)C1CC(=O)N(C2CCCCC2)C1 (stereo unspecified) | -5 | 5 | 4 | 0 | 2 | -1
Cc1ccc(C)c(S(=O)(=O)N2CCN(C(=O)CCC(=O)c3cc(C)sc3C)CC2)c1 | -10 | -2 | -3 | -3 | 4 | -5
CN(CC(=O)Nc1ccc(S(=O)(=O)N2CCCC2)cc1)CC(=O)Nc1cccc(F)c1 | 6 | 2 | 7 | -1 | 18* | -7
CN(C)c1ccc(/C=C(\C#N)C(=O)Nc2nc3c(s2)CCN(Cc2ccccc2)C3)cc1 | -29 | 17 | 35* | -12 | 15 | 21*

Screening data as filed in PubChem.
